Laboratory results published in PubChem BioAssay (NCATS).
Records with an inconclusive call do not appear. Active and inactive are the calls of the source. Calls follow the shape of the dose curve; as a rule, active = well fitted curve in the direction sought with a large enough effect; inconclusive = small, poorly fitted or top-dose-only effect, or another doubt; inactive = no such curve, though single readings can be large; an effect the other way counts as inactive or inconclusive.

Legend:
[1] = qHTS of pediatric cancer cell lines to identify multiple opportunities for drug repurposing: Primary screen for DAOY cells (AID 1347090); conditions: DAOY medulloblastoma viability, CellTiter-Glo luminescence, 48 h; series mostly up to 46 µM; also: nearly all actives have a fitted effect of over 55% in size
In short: (§1)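 Eight- or eleven-point concentration series, 48 h treatment at 37 degrees C in growth media; readout CellTiter-Glo luminescence. Potency and efficacy were taken from the concentration-response curves.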

[2] = qHTS of pediatric cancer cell lines to identify multiple opportunities for drug repurposing: Primary screen for A673 cells (AID 1347092); conditions: A673 Ewing sarcoma viability, CellTiter-Glo ATP luminescence, 48 h; series mostly up to 46 µM; also: nearly all actives have a fitted effect of over 45% in size
In short: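 A673 cells (500-1,000 cells/well in growth media) were pre-incubated 5 h at 37 degrees C, then exposed to compounds for 48 h. Viability was read as CellTiter-Glo luminescence; concentration-response curves came directly from the primary screen.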

[3] = qHTS of pediatric cancer cell lines to identify multiple opportunities for drug repurposing: Primary screen for SK-N-MC cells (AID 1347093); conditions: SK-N-MC viability, CellTiter-Glo luminescence, 48 h; series mostly up to 46 µM
In short: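 Metabolically active cells were quantified by ATP-dependent luminescence (CellTiter-Glo, 15 min at room temperature) following 48 h treatment. Cells had been plated at 500-1,000 per well and settled for 5 h beforehand.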

[4] = qHTS of pediatric cancer cell lines to identify multiple opportunities for drug repurposing: Primary screen for NB-EBc1 cells (AID 1347095); conditions: NB-EBc1 neuroblastoma viability, CellTiter-Glo luminescence, 48 h; series mostly up to 46 µM
In short: (§2)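 Quantitative HTS format: each compound titrated (MIPE 11 points from 0.78 nM, NPC 8 points from 0.59 nM) onto cells plated 5 hours earlier. After 48 h at 37 degrees C, CellTiter-Glo luminescence was recorded.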

[5] = qHTS of pediatric cancer cell lines to identify multiple opportunities for drug repurposing: Primary screen for SJ-GBM2 cells (AID 1347091); conditions: SJ-GBM2 viability, CellTiter-Glo luminescence, 48 h; series mostly up to 46 µM
In short: as §1

[6] = qHTS of pediatric cancer cell lines to identify multiple opportunities for drug repurposing: Primary screen for BT-37 cells (AID 1347094); conditions: BT-37 viability, CellTiter-Glo luminescence, 48 h; series mostly up to 57.3 µM
In short: as §2

Measured: Potency
Potency is read from the fitted curve at half-maximal effect.

COc1cc(C(=O)NS(=O)(=O)c2ccccc2C)ccc1Cc1cn(C)c2ccc(NC(=O)OC3CCCC3)cc12
active: [1] 29.6 µM | [2] 14.8 µM | [3] 8.33 µM
inactive: [4]

C=CC(=O)N1CCC[C@@H](n2nc(-c3ccc(Oc4ccccc4)cc3)c3c(N)ncnc32)C1
active: [1] 23.5 µM | [2] 9.35 µM | [3] 0.372 µM | [4] 10.5 µM

Nc1ccn([C@@H]2CS[C@H](CO)O2)c(=O)n1
not listed: [2]
inactive: all other assays above

O=C(O)[C@H](Cc1c[nH]c2ccccc12)N1C(=O)c2ccccc2C1=O
active: [3] 48.1 µM
not listed: [2]
inactive: all other assays above

Nc1nc(NCCNc2ncc(-n3ccnc3)c(-c3ccc(Cl)cc3Cl)n2)ccc1[N+](=O)[O-]
active: [1] 14.8 µM | [5] 4.69 µM | [2] 9.35 µM | [3] 1.66 µM | [4] 13.2 µM

Cc1cc(Nc2ncnc3ccc(-c4ccc(CNCCS(C)(=O)=O)o4)cc23)ccc1Oc1ccn2ncnc2c1
active: [1] 9.35 µM | [5] 5.26 µM | [2] 0.235 µM | [3] 4.18 µM | [6] 6.11 µM | [4] 4.18 µM

COc1cc2nccc(Oc3ccc(NC(=O)C4(C(=O)Nc5ccc(F)cc5)CC4)cc3)c2cc1OC
active: [1] 14.8 µM | [5] 0.0235 µM | [2] 1.48 µM | [3] 1.66 µM | [6] 1.72 µM | [4] 0.743 µM

CC(C)(O)c1cc2nc(-c3cnc(N)nc3)nc(N3CCOCC3)c2s1
active: [1] 0.148 µM | [5] 0.235 µM | [2] 0.372 µM | [3] 0.0118 µM | [6] 0.769 µM | [4] 0.0935 µM

CCOc1cc2ncc(C#N)c(Nc3ccc(F)c(Cl)c3)c2cc1NC(=O)C=CCN(C)C
active: [1] 0.118 µM | [5] 0.935 µM | [2] 0.0296 µM | [3] 0.0469 µM | [4] 9.35 µM

COCCn1c2c([n+](Cc3cnccn3)c1C)C(=O)c1ccccc1C2=O
active: [1] 0.0118 µM | [5] 0.0132 µM | [3] 0.0118 µM | [6] 0.153 µM | [4] 0.0935 µM

C=CC(=O)Nc1cccc(Oc2nc(Nc3ccc(N4CCN(C)CC4)cc3OC)ncc2Cl)c1
active: [1] 0.0372 µM
